# Results published in PubChem BioAssay.
# Calls of active or inactive are those of the source.
# What was measured:
# [1] = A549 cell viability effects, profiling panel, calcein-AM fluorescence, 48 h, basal (AID 1162); conditions: higher = more signal
# [2] = adipocyte viability effects, profiling panel, cell-based, 3T3-L1 adipocytes, calcein-AM fluorescence, 48 h, basal (AID 1163); conditions: 3T3-L1 adipocytes viability, higher = more signal
# [3] = HepG2 cell viability effects, profiling panel, calcein-AM fluorescence, 48 h, basal (AID 1164); conditions: higher = more signal
# [4] = MM1S cell viability effects, profiling panel, calcein-AM fluorescence, 48 h, basal (AID 1165); conditions: higher = more signal;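 also: viability of MM1S multiple myeloma cells under basal unstimulated conditions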
# [5] = basal RPMI8226 viability, no added stimulus, profiling panel, cell-based, calcein-AM fluorescence, 48 h, PK04 Diversity Set (AID 1166); conditions: RPMI8226 myeloma viability, higher = more signal;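 also: cells grown under basal conditions without added stimulus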
# [6] = basal HepG2 mitochondrial membrane potential changes, profiling panel, cell-based, JC-1 fluorescence, 24 h, 100 nL compound (AID 1167); conditions: higher = more signal
# [7] = basal 3T3-L1 adipocyte mitochondrial potential changes, profiling panel, cell-based, JC-1 fluorescence, 3T3-L1 adipocytes, 24 h, 100 nL compound (AID 1168); conditions: JC-1 mitochondrial fluorescence, higher = more signal, called active from +8 up or from −8 down
# [8] = basal RPMI8226 mitochondrial membrane potential changes, profiling panel, cell-based, JC-1 fluorescence, 24 h, 100 nL compound (AID 1169); conditions: RPMI8226 myeloma, JC-1 mitochondrial potential fluorescence, higher = more signal
# [9] = basal MM1S mitochondrial membrane potential changes, profiling panel, cell-based, JC-1 fluorescence, 24 h, 100 nL compound (AID 1170); conditions: higher = more signal
# [10] = A549 lung cancer cell viability effects, profiling panel, resazurin fluorescence, 24 h, PK04 Diversity Set (AID 1171); conditions: higher = more signal, called active from +8 up or from −8 down
# Also: test concentration not given here.
Compound,z-score [1],z-score [2],z-score [3],z-score [4],z-score [5],z-score [6],z-score [7],z-score [8],z-score [9],z-score [10]
COc1cc(NN2C(C(O)c3ccco3)C=CC3C(=O)N(C)C(=O)C32)cc(OC)c1OC (stereo not given),-1.2,-0.615,-0.827,0.032,0.134,-1.01,-0.892 (inactive),-0.573,0.314,-1.41 (inactive)
COc1cc2c(cc1O)C(C1CC1)N(Cc1cccc(OC(F)(F)F)c1)CC2 (stereo not given),-1.74,0.119,-3.68,-3.18,-2.99,-2.84,-0.356 (inactive),-0.686,-2.61,-1.05 (inactive)
COCCCNC(=O)[C@@]1(Sc2ccc(C)cc2)CC(=O)N(C2Cc3ccccc3C2)[C@@H]1c1ccc(CO)cc1,0.771,0.544,-0.603,0.762,-0.204,0.17,-0.137 (inactive),0.445,-1.59,0.491 (inactive)
COc1cc(NN2C(C(O)c3ccc(N(C)C)cc3)C=CC3C(=O)N(c4ccccc4)C(=O)C32)cc(OC)c1OC (stereo not given),-0.0098,0.808,0.181,-0.0191,-0.889,-0.112,-0.783 (inactive),0.134,-0.0117,-0.815 (inactive)
COc1ccc([Si](C)(C)[C@H]2[C@H](CC(=O)N3Cc4ccccc4C[C@H]3CO)O[C@@]3(C(=O)N(Cc4ccc(N5CCOC5=O)cc4)c4ccccc43)[C@@H]2C)cc1,-0.135,1.35,-0.919,-2.92,-4.23,-0.0556,0.19 (inactive),-1.04,-1.94,-0.0717 (inactive)
CCCC=C(CCC)[C@@H](NC(=O)c1cccs1)c1ccc(C(=O)OC)cc1,0.126,-0.302,-0.125,0.388,0.45,-0.115,-0.0911 (inactive),0.973,-0.997,0.902 (inactive)
CC(=O)N1CC2(CC2)CC1c1ccccc1 (stereo not given),-1.64,0.334,-1.34,-0.386,-1.14,-1.15,-1.86 (inactive),0.0805,0.359,-0.714 (inactive)
CCCC1(C(=O)OC)C=C2C(=C(C)C(=O)C2C)CN1 (stereo not given),-1.48,-1.07,-0.806,-0.44,-1.03,-1.96,-1.16 (inactive),-0.0212,-0.974,-0.727 (inactive)
[N-]=[N+]=Nc1ccccc1C[C@]1(C(=O)NCC(O)CO)COC(c2ccc(OCCCO)cc2)=N1 (stereo not given in full),0.67,1.11,0.409,0.195,-0.0237,0.244,-0.257 (inactive),-0.847,0.639,0.837 (inactive)
OCCCC1=CC(c2ccc(CN3CCCC3)cc2)N(Cc2cc3c(cc2Br)OCO3)CC1 (stereo not given),-0.8,1.07,0.552,-2.99,0.866,1.72,-0.261 (inactive),0.406,0.0254,0.731 (inactive)
CC(C)N1CC=CC23O[C@@H]4C=CCCOC(=O)C4[C@H]2C(=O)N(CCCO)[C@@H]3C1=O (stereo not given in full),-0.726,1.36,0.292,0.756,-0.457,-0.568,0.128 (inactive),-0.303,-0.438,0.446 (inactive)
COC(=O)C(CC#Cc1ccc2c(c1)[C@]1(C(=O)N2)[C@H](c2ccc(O)cc2)N2[C@H](c3ccccc3)[C@H](c3ccccc3)OC(=O)[C@H]2[C@@H]1C(=O)NC[C@H](O)c1ccccc1)C(=O)OC,-0.857,-0.909,-0.045,-1.58,-1.83,-2.42,-0.837 (inactive),-0.829,-0.633,-0.407 (inactive)
COC(=O)C1=CC(CCCO)=CC(c2ccc(CN3CCCC3)cc2)N(Cc2cccc(OC(F)(F)F)c2)C=C1C(=O)OC (stereo not given),0.589,-0.0684,1.34,1.04,-0.413,3.57,0.395 (inactive),0.121,0.593,-1.16 (inactive)
CC(C)N1C(=O)C[C@@](C(=O)NC2CC2)(c2ccc([N+](=O)[O-])cc2)[C@H]1c1ccc(CO)cc1,0.219,1.98,1.03,0.941,-1.73,0.347,-0.0995 (inactive),-0.416,0.059,-0.0786 (inactive)
